# Source: PubChem
# An excerpt weighted towards active compounds, which were near 7.4% of everything screened.
# NPC1 prom act: activators of NPC1 promoter. Huh7 NPC1 promoter luciferase reporter, 24 h. Potency, µM (titrated, usually from 9.22 µM), without a hit: at the highest dose activation, most hits filed as activators. actives 2.4% (n = 320,000); note: % of control where 0% means no effect; nearly all actives have a fitted effect of over 60% in size
#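 Compounds in DMSO were transferred onto Huh7 NPC1-luciferase reporter cells pre-incubated 2 h; after 24 h at 37 °C, Amplite reagent was dispensed and luminescence recorded 10 min later.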
# ELG1 genotoxic: genotoxicity induction in ELG1-luciferase HEK293T cells | Potency, µM (highest dose often 46 µM), for the others: at the top dose activity change, positive = activation, most hits filed as activators | HEK293T ELG1-luciferase reporter, luminescence, 16 h | actives 1.3% (n = 330,000); note: % of control where 0% means no effect; nearly all actives have a fitted effect of over 60% in size
#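 DMSO vehicle served as control against compound-treated ELG1-luciferase HEK293T cells; exposure lasted 16 hr at 37 °C and 5% CO2, followed by ONE-Glo luminescence detection after 30 min.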
# Rab9 promoter act: Rab9 promoter activation. Huh7 Rab9 promoter-luciferase reporter, luminescence, 24 h. Potency, µM (titrated, usually from 9.22 µM), without a hit: top-dose activation, negative = inhibition, hits mostly activators. actives 2.8% (n = 320,000); note: % of control where 0% means no effect; nearly all actives have a fitted effect of over 60% in size
#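 Quantitative HTS format; Huh7 Rab9-luciferase reporter cells (1500/well) receive compound 2 h post-plating, incubate 24 h at 37 °C, then get luciferase reagent for 10 min before luminescence reading.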
# FLuc modulator: firefly luciferase modulation, counter-screen for miR-21 project; P08659; AID 588342; purified FLuc, Km substrates, luminescence inhibition; actives 6.9% (n = 360,000); Potency, µM (top dose mostly 57.5 µM), for the others: at the top dose activity change, negative = inhibition, most hits filed as inhibitors;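 note: plate controls were vehicle for no effect and reference inhibitor for full effect; nearly all actives have a fitted effect of over 55% in size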
# Target sequence (P08659 whole entry, looked up): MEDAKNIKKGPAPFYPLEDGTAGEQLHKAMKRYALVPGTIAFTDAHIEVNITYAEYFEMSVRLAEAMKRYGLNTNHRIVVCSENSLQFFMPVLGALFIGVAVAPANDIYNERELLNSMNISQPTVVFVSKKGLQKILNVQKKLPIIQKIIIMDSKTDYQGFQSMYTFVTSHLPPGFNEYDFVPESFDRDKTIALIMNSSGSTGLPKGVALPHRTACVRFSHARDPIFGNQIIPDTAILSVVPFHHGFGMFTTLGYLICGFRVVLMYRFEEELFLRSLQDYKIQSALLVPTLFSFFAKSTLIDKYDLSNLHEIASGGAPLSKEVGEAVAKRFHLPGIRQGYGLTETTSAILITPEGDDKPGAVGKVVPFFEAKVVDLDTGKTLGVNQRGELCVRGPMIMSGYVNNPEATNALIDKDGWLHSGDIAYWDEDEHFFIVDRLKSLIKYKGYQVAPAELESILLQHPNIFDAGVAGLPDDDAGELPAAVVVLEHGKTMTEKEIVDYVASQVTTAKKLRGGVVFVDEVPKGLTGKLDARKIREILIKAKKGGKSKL
#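 Biochemical qHTS of compounds, final roughly 60 µM downward over six points, against 10 nM purified firefly luciferase using Km concentrations of substrates (10 uM D-luciferin, 10 uM ATP) in Tris acetate pH 7.5 buffer; luminescence output.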
# SMN2 splice enh: increases expression of the SMN2 splice variant; HEK293 SMN2-luciferase splicing reporter, luminescence, 30-36 h; Potency, µM (doses to about 46.1 µM), for the others: at the top dose activity change, positive = activation, hits mostly activators; actives 2.8% (n = 210,000); AID 1458; note: % of control where 0% means no effect; nearly all actives have a fitted effect of over 55% in size
#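 HEK293 cells carry an SMN2 […]–luciferase reporter in which exon 7 inclusion puts luciferase in frame. Cells were plated 10-12 h before compound addition, then incubated 30-36 h at 37C. ONE-Glo luminescence was read; sodium butyrate at 4.5 mM final served as control.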
# * hit, by the source's call; ? = inconclusive; · = no result shown. Calls come from the whole dose curve; as a rule, active = well fitted curve in the direction sought with a large enough effect; inconclusive = small, poorly fitted or top-dose-only effect, or another doubt; inactive = no such curve, though single readings can be large; an effect the other way counts as inactive or inconclusive. Potency is the fitted concentration of half-maximal effect.
SMILES,NPC1 prom act,ELG1 genotoxic,Rab9 promoter act,FLuc modulator,SMN2 splice enh
Nc1ccc(Oc2cc(N)cc(Oc3ccccc3)c2)cc1,2µM*,?,?,6µM*,·
Cc1cc(C)cc(NC(=O)C2CCCN(c3nnc(-n4c(C)ccc4C)s3)C2)c1 (stereo not drawn),·,·,·,-8%,-1%
CC(=O)c1ccc(NC(=O)c2sc(-n3nc(C)c(Cc4ccc5c(c4)OCO5)c3C)nc2C)cc1,·,·,·,-2%,·
Cc1ccc(S(=O)(=O)NCC(c2ccc(N(C)C)cc2)N2CCCC2)cc1 (stereo not drawn),·,·,·,-1%,·
COc1cc2nc(Nc3cccc(C)c3)nc(N)c2cc1OC,·,·,·,5.4µM*,7%
COc1ccc2oc(C(=O)OCC(=O)NCC3CCCO3)c(C)c2c1 (stereo not drawn),-1%,17%,-1%,?,·
CCC(Sc1nnnn1C)C(=O)Nc1ccc(C(C)=O)cc1 (stereo not drawn),23%,18µM*,?,?,?
O=C(Nc1ccc(Cl)cc1C(=O)NCc1cccnc1)c1ccco1,4%,-1%,0%,0%,?
CCN1CCN(C(=O)CSc2cc(=O)n(CC)c3ccccc23)CC1,0%,21µM*,-1%,-2%,24%
COc1cc(OC)cc(C(=O)NC(C(=O)Nc2ccc3c(c2)OCCO3)C(C)C)c1 (stereo not drawn),13%,17%,19%,?,·
Cc1ccccc1C(=O)Nc1cccc(NC(=O)c2ccc(C(C)(C)C)cc2)c1,·,·,·,0.76µM*,?
CCOC(=O)c1ccc(N2C(=O)c3[nH]nc(-c4ccccc4)c3C2c2cccs2)cc1 (stereo not drawn),·,·,·,-13%,-3%
COc1cccc(CN(C(=O)c2oc3ccc(Br)cc3c2C)C2CCS(=O)(=O)C2)c1 (stereo not drawn),·,·,·,-11%,-15%
COc1ccc(-c2nc(N=Nc3ccc(O)cc3)n[nH]2)cc1,-6%,6%,4%,9.5µM*,-9%
COC(=O)c1cnc(N2CCN(c3ccc(OC)cc3)CC2)c2ccccc12,·,·,·,-10%,·
O=C1OC(C(=O)Nc2ccccc2)Cc2ccccc21 (stereo not drawn),16%,11%,?,17µM*,16%
CCOc1ccc(S(=O)(=O)N(C)c2ccc(OCC(=O)Nc3nccs3)cc2)cc1,-2%,-13%,-1%,4%,-15%
CCCN1CCN(CCNC(=O)Nc2ccc(OC)c(OC)c2)CC1,·,·,·,3%,-4%
COc1ccccc1NC(=O)Nc1cc(F)ccc1F,11%,3%,2%,24µM*,6%
c1ccc2nc(-c3nccs3)ccc2c1,24%,?,?,13µM*,17%
CS(=O)(=O)Nc1c(O)ccc2c1CCCC2C1=NCCN1 (stereo not drawn),·,·,·,·,2%
CCCN(CC(=O)Nc1ccccc1C)C(=O)c1ccc2ccccc2n1,-6%,0%,3%,2%,·
Cc1c(O)ccc(-c2[nH]ncc2-c2nc3ccccc3s2)c1O,-2%,-8%,2%,3%,4%
Cc1cc(N/N=C/c2ccccc2Br)nc2ccccc12,18%,12%,22%,12µM*,86%
COc1ccc2nc(NCc3ccccc3)[nH]c2c1,17%,?,?,15µM*,13µM*
SMILES,NPC1 prom act,ELG1 genotoxic,Rab9 promoter act,FLuc modulator,SMN2 splice enh
CCN(CC(=O)Nc1c(F)cccc1F)C(=O)/C=C/c1ccc(OCC#N)c(OC)c1,0%,1%,-6%,6%,·
CCOc1ccc(Sc2cc(C(=O)NCCc3ccc(OC)c(OC)c3)c3ccccc3n2)cc1,·,·,·,-2%,·
COC(=O)C1(Cc2ccccc2)C=C2C(=C(c3ccccc3)C(=O)C2C)CN1 (stereo not drawn),·,·,·,·,-9%
N#Cc1c(/N=C/c2cccnc2)sc2c1CCCC2,-3%,3%,-4%,2.7µM*,·
Cc1ccc(S(=O)(=O)N(C)C)cc1NC(=O)COC(=O)/C=C/c1ccc2ccccc2n1,23%,-3%,19%,8.5µM*,·
Cn1c(NCc2cccs2)nc2ccccc21,30%,23µM*,?,?,11µM*
CCNS(=O)(=O)c1ccc2nc(NC(=O)c3cccnc3)sc2c1,24%,8%,?,21µM*,10%
CCCS(=O)(=O)N1CCc2ccc(NC(=O)c3ccccc3Cl)cc2C1,2%,-3%,0%,17µM*,·
